From ChEMBL document CHEMBL2218924, “A broad activity screen in support of a chemogenomic map for kinase signalling research and drug discovery” (Biochem J, 2013)

Columns and labels:
[1] = target: T1, Serine/threonine-protein kinase Nek2 (Homo sapiens) (UniProt P51955); conditions: at 1 µM
T1 sequence (whole entry): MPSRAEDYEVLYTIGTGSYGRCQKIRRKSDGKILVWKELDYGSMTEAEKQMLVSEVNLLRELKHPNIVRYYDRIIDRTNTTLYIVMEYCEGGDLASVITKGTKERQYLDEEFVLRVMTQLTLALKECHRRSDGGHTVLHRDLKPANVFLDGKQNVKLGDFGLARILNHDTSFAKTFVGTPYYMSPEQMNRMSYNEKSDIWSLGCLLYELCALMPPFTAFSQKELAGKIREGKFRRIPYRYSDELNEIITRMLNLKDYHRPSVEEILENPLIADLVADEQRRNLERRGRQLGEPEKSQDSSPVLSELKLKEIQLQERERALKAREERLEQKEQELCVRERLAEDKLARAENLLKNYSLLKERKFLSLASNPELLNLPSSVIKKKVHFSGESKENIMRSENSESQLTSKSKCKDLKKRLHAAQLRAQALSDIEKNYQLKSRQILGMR

[2] = target: T1, Serine/threonine-protein kinase Nek2 (Homo sapiens); conditions: at 10 µM
[3] = target: T2, Serine/threonine-protein kinase Nek3 (Homo sapiens) (UniProt P51956); conditions: at 1 µM
T2 sequence (whole entry): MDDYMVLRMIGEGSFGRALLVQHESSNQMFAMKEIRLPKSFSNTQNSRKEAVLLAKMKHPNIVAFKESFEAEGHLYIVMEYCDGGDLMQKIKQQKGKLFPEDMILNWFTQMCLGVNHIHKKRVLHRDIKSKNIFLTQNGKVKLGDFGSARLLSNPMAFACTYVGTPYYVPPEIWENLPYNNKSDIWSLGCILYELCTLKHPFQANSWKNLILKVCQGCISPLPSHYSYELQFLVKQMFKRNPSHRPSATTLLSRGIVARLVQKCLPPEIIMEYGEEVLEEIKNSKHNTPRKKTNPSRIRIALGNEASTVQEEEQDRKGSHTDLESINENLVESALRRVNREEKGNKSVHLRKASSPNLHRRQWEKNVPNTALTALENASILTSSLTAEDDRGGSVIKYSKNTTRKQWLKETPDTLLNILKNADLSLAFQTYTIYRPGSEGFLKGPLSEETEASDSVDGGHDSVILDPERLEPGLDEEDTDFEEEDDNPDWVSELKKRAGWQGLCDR

[4] = target: T2, Serine/threonine-protein kinase Nek3 (Homo sapiens); conditions: at 10 µM
[5] = target: Serine/threonine-protein kinase tousled-like 2 (Homo sapiens) (UniProt Q86UE8); conditions: at 1 µM
Chain of Serine/threonine-protein kinase tousled-like 2 (Homo sapiens) (Q86UE8 whole entry, looked up): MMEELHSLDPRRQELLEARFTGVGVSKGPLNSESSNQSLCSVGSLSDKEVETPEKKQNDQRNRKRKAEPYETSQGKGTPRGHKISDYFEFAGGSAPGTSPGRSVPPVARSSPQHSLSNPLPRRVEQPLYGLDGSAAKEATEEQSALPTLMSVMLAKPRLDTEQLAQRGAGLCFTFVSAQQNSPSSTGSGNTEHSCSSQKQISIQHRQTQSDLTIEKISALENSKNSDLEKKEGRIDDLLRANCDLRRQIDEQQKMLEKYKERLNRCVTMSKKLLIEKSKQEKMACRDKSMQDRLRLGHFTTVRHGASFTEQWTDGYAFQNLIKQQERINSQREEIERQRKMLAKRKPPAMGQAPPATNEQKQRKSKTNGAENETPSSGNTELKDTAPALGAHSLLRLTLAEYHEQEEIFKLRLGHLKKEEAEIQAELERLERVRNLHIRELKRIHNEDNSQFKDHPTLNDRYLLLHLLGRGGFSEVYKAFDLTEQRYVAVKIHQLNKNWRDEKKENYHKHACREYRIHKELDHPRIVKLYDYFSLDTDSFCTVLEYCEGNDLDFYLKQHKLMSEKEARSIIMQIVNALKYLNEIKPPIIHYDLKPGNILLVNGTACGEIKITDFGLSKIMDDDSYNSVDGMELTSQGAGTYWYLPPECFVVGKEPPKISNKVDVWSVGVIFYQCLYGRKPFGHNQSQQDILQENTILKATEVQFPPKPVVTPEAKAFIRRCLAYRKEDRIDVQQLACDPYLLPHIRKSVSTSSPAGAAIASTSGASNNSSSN

[6] = target: Serine/threonine-protein kinase tousled-like 2 (Homo sapiens) (UniProt Q86UE8); conditions: at 10 µM
[7] = target: T3, Testis-specific serine/threonine-protein kinase 1 (Homo sapiens) (UniProt Q9BXA7); conditions: at 1 µM
T3 sequence (whole entry): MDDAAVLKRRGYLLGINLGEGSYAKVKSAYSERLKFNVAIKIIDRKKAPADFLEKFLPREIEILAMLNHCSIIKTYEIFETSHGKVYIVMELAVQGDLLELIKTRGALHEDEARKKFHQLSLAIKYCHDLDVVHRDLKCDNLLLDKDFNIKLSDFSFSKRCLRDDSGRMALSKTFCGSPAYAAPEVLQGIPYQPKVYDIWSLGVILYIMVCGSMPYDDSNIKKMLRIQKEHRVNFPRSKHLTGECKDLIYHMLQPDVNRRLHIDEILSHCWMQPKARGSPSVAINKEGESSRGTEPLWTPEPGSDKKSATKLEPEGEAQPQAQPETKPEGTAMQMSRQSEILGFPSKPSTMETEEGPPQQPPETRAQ

[8] = target: T3, Testis-specific serine/threonine-protein kinase 1 (Homo sapiens); conditions: at 10 µM
[9] = target: T4, Testis-specific serine/threonine-protein kinase 2 (Homo sapiens) (UniProt Q96PF2); conditions: at 1 µM
T4 sequence (whole entry): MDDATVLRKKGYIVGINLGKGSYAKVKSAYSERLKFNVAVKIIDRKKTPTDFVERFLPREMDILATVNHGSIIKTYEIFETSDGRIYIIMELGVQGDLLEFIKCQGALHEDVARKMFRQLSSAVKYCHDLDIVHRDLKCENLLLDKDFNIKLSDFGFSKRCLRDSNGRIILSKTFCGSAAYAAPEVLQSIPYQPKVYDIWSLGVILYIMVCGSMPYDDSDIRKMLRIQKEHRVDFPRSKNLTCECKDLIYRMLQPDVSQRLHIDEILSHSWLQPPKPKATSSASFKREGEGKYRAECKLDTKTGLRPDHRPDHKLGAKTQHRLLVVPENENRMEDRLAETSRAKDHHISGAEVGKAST

[10] = target: T4, Testis-specific serine/threonine-protein kinase 2 (Homo sapiens); conditions: at 10 µM
[11] = target: T5, Tyrosine-protein kinase Tec (Homo sapiens) (UniProt P42680); conditions: at 1 µM
T5 sequence (whole entry): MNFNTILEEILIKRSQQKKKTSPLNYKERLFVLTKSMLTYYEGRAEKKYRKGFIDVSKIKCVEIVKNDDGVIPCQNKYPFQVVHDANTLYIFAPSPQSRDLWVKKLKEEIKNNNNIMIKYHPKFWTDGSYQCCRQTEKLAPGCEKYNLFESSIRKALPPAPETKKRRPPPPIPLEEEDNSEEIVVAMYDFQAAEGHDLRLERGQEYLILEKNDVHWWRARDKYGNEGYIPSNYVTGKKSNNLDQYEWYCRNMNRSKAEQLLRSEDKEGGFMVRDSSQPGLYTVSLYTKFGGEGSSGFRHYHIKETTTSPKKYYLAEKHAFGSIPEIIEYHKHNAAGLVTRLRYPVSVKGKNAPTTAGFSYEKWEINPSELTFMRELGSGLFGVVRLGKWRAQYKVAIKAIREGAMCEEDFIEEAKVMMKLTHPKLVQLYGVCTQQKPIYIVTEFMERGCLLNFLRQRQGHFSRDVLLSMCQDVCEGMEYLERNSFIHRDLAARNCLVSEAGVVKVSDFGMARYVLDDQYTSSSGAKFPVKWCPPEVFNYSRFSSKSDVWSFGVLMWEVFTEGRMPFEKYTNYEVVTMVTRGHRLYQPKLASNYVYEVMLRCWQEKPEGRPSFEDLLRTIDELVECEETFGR

[12] = target: T5, Tyrosine-protein kinase Tec (Homo sapiens); conditions: at 10 µM
[13] = target: Angiopoietin-1 receptor (Homo sapiens) (UniProt Q02763); conditions: at 1 µM
Chain of Angiopoietin-1 receptor (Homo sapiens) (Q02763 whole entry): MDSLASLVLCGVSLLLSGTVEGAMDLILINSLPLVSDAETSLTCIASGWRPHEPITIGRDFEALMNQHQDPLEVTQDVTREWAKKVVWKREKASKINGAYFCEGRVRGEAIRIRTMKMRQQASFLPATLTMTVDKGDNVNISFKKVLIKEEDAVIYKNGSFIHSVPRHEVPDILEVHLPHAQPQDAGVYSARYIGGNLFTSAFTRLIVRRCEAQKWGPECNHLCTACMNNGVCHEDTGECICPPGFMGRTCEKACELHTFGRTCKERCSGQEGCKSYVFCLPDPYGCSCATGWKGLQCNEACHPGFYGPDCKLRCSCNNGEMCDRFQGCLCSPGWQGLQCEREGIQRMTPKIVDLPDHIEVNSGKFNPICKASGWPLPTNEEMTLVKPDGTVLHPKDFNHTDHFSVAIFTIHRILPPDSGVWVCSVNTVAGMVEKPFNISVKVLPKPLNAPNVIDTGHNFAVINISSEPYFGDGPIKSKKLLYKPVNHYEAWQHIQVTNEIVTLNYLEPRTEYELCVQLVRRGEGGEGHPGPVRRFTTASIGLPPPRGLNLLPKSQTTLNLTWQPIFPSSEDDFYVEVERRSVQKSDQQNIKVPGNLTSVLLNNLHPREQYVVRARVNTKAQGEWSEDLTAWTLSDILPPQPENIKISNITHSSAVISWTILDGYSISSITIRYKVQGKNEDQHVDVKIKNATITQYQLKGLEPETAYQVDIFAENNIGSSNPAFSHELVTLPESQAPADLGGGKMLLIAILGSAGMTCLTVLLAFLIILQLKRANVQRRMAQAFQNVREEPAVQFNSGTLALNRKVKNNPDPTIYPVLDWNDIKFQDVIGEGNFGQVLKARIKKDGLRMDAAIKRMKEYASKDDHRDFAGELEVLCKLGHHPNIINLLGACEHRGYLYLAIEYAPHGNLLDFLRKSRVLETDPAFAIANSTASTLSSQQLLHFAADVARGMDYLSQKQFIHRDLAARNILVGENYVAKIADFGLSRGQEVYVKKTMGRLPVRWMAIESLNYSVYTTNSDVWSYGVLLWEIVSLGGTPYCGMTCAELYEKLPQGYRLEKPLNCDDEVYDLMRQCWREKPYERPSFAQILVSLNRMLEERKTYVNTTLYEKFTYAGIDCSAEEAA

[14] = target: Angiopoietin-1 receptor (Homo sapiens) (UniProt Q02763); conditions: at 10 µM
[15] = target: High affinity nerve growth factor receptor (Homo sapiens) (UniProt P04629); conditions: at 1 µM
Chain of High affinity nerve growth factor receptor (Homo sapiens) (P04629 33-796 limits assumed): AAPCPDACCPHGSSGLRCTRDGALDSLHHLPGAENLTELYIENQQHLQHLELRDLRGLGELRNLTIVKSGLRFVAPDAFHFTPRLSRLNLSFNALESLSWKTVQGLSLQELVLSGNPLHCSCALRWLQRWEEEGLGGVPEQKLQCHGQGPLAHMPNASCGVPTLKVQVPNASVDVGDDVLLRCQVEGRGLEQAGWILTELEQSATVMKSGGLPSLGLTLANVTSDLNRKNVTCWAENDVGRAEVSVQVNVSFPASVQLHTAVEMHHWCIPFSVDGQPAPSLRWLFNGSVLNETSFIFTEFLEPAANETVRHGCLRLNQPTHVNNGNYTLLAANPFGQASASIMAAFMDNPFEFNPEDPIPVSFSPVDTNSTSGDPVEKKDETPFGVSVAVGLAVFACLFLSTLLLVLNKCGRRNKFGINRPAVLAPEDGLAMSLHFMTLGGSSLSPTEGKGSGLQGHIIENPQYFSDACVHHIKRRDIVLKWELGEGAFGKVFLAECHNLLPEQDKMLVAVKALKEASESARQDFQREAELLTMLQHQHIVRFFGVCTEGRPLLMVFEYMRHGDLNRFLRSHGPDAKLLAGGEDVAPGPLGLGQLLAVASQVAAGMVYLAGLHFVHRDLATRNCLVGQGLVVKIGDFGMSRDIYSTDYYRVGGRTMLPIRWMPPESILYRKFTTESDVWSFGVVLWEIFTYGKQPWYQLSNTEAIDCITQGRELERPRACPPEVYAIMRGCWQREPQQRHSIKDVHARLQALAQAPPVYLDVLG

[16] = target: High affinity nerve growth factor receptor (Homo sapiens) (UniProt P04629); conditions: at 10 µM
[17] = target: BDNF/NT-3 growth factors receptor (Homo sapiens) (UniProt Q16620); conditions: at 1 µM
Chain of BDNF/NT-3 growth factors receptor (Homo sapiens) (Q16620 32-822 limits assumed): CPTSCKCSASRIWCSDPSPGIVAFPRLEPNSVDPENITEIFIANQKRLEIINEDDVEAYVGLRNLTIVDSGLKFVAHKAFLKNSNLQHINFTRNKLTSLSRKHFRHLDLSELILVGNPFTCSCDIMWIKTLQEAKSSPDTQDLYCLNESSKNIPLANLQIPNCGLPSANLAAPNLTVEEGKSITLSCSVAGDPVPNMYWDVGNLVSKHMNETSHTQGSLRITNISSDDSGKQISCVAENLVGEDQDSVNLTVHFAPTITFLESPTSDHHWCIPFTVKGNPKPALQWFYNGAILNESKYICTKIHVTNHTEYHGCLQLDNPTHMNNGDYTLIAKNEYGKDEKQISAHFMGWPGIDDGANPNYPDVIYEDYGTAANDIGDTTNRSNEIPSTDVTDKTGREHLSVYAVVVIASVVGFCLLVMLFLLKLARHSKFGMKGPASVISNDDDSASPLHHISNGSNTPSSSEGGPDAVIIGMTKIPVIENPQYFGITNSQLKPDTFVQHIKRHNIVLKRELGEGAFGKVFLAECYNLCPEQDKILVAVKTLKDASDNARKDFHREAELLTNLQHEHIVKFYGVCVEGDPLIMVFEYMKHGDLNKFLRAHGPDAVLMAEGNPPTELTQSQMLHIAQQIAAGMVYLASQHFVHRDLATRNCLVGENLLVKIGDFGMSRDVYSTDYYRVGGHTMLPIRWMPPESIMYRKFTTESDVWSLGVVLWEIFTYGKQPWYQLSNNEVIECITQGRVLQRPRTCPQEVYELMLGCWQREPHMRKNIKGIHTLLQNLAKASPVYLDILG

[18] = target: BDNF/NT-3 growth factors receptor (Homo sapiens) (UniProt Q16620); conditions: at 10 µM
[19] = target: T6, Tyrosine-protein kinase TXK (Homo sapiens) (UniProt P42681); conditions: at 1 µM
T6 sequence (whole entry): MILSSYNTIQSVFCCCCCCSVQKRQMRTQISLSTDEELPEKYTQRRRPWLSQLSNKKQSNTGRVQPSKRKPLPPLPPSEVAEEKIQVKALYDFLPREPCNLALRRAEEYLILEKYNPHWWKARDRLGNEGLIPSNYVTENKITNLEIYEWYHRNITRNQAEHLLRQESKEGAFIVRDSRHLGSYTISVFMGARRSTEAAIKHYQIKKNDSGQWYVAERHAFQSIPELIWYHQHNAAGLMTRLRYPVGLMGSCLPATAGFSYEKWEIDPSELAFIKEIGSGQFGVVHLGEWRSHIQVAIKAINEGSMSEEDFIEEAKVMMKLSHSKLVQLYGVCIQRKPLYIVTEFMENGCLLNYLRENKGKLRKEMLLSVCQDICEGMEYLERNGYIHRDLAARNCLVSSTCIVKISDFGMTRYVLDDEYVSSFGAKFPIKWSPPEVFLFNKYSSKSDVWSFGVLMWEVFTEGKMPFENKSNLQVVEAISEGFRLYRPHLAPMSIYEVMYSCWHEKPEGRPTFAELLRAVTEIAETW

[20] = target: T6, Tyrosine-protein kinase TXK (Homo sapiens); conditions: at 10 µM

Row | SMILES | residual activity [1] [%] | residual activity [2] [%] | residual activity [3] [%] | residual activity [4] [%] | residual activity [5] [%] | residual activity [6] [%] | residual activity [7] [%] | residual activity [8] [%] | residual activity [9] [%] | residual activity [10] [%] | residual activity [11] [%] | residual activity [12] [%] | residual activity [13] [%] | residual activity [14] [%] | residual activity [15] [%] | residual activity [16] [%] | residual activity [17] [%] | residual activity [18] [%] | residual activity [19] [%] | residual activity [20] [%]
1 | C[S+]([O-])c1ccc(-c2nc(-c3ccc(F)cc3)c(-c3ccncc3)[nH]2)cc1 (stereo not given) | 114 | 118 | 104 | 104 | 113 | 109 | 106 | 94 | 94 | 100 | 94 | 89 | 102 | 62 | 121 | 115 | 94 | 104 | 77 | 42
2 | O=c1[nH]c2ccccc2n1C1CCN(Cc2ccc(-c3nc4cc5[nH]cnc5cc4nc3-c3ccccc3)cc2)CC1 | 86 | 84 | 111 |  | 104 | 84 | 97 | 54 | 106 | 45 | 95 | 38 | 86 | 37 | 86 | 56 | 75 | 70 | 102 | 94
3 | O=[N+]([O-])/C=C/c1ccc2c(c1)OCO2 | 87 | 98 |  | 107 | 99 | 97 | 96 | 94 | 87 | 74 | 89 | 90 | 80 | 60 | 94 | 116 | 120 | 119 | 76 | 77
4 | COc1ccc2c(c1)/C(=C/c1cnc[nH]1)C(=O)N2 |  |  |  |  | 63 | 11 |  |  |  |  |  | 70 |  | 71 | 3 | 0 |  |  | 77 | 46
5 | NC(=O)Nc1sc(-c2ccc(F)cc2)cc1C(N)=O |  |  |  |  |  |  |  |  | 88 |  |  |  |  |  |  |  |  |  |  | 
6 | CCn1cnc2c(Nc3cccc(Cl)c3)nc(N[C@@H]3CCCC[C@@H]3N)nc21 | 98 | 55 | 75 | 81 | 31 | 4 | 79 | 40 | 90 | 58 | 39 | 7 | 83 | 42 | 12 | 1 | 15 | 0 | 52 | 10
7 | COC(=O)[C@@]1(O)C[C@H]2O[C@]1(C)n1c3ccccc3c3c4c(c5c6ccccc6n2c5c31)C(=O)NC4 | 75 | 29 | 65 | 53 | 1 | 0 | -1 | 0 | 8 | 0 | 3 | 2 | 20 | 3 |  |  | 0 | 0 | 35 | 5
